Results published in PubChem BioAssay AID463208 (Broad Institute, 2010).
Values without a mark were called inactive.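 Rule for the calls: active = AC50 at most tenfold above the top tested concentration; inconclusive = flat fit with 30 to 70% activity, or a poor fit; inactive = AC50 over tenfold above the top dose.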

test: inhibition of yeast nuclear histone deacetylase activity – cell lysate, fluorescence, yeast nuclear extract, mechanism study for Sdo1 growth activator project, dose response (AID 463208); conditions: yeast nuclear extract HDAC activity, fluorogenic substrate

Compound | AC50 [µM]
Cc1ccc(Cn2c(CN3CC(C)OC(C)C3)nc3c2c(=O)n(C)c(=O)n3C)cc1 (stereo not given) | > 50
CCOc1cccc(C(=O)NC(=S)NCc2cccnc2)c1 | > 50
Cc1ccc(Cn2c(Sc3ncccn3)nc3c2c(=O)[nH]c(=O)n3C)cc1 | > 50
CC(=O)N(c1ccccc1)C1C(=O)C(=O)c2ccccc2C1=O (stereo not given) | > 50
CCN(CC)CCCNC(=O)C1CCNCC1 | > 50
CSCC[C@H](NC(=O)OC(C)(C)C)c1nnc(SCC(N)=O)o1 | > 50
O=C(CSc1nc(-c2cccs2)cc(C(F)(F)F)n1)NCc1ccco1 | > 50
Cc1nc(CS(=O)(=O)c2ccccc2)cc(N2CCOCC2)n1 | > 50
CC(=O)N(C1=C(Cl)C(=O)c2ccccc2C1=O)C1CCCCC1 | > 50
O=C(COC(=O)Cc1ccsc1)Nc1ccccc1 | > 50
O=C(Nc1cccc(Cl)c1)c1ccc(NCC2CCCO2)c([N+](=O)[O-])c1 (stereo not given) | > 50
O=C(CSc1nc(-c2ccco2)cc(C(F)(F)F)n1)NCc1cccs1 | > 50
COc1ccc(OCC(O)Cn2c(Nc3ccccc3)nc3c2c(=O)n(C)c(=O)n3C)cc1 (stereo not given) | > 50
CCOc1ccc(C(=O)NC(=S)NCc2cccnc2)cc1 | > 50
Cc1ccc(Cn2c(Sc3nccc(C)n3)nc3c2c(=O)[nH]c(=O)n3C)cc1 | > 50
